PubChem BioAssay (NCATS)
Records with an inconclusive call do not appear. The source made the active and inactive calls. Calls come from the whole dose curve; as a rule, active = well fitted cell-killing curve with a large enough effect; inconclusive = small, poorly fitted or top-dose-only effect, or effect the other way; inactive = no such curve, though single readings can be large or run the other way.

Columns and labels:
[1] = Quantitative High-Throughput drug screen in 47 multiple myeloma cell lines against the NCATS MIPE library collection: MM1R_ATCC cell viability assay (AID 1918981); note: nearly all actives have a fitted effect of over 35% in size
Method in brief: (§1)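 qHTS format: cells plated (500/well), pin-dosed with MIPE 4.0 compounds, kept 48 h at 37 °C. Readout was CellTiter-Glo luminescence, median RLU.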

[2] = Quantitative High-Throughput drug screen in 47 multiple myeloma cell lines against the NCATS MIPE library collection: LP1_DSMZ cell viability assay (AID 1918982); note: nearly all actives have a fitted effect of over 35% in size
Method in brief: as §1

[3] = Quantitative High-Throughput drug screen in 47 multiple myeloma cell lines against the NCATS MIPE library collection: KMS28PE_JCRB cell viability assay (AID 1918983); note: nearly all actives have a fitted effect of over 35% in size
Method in brief: as §1

[4] = Quantitative High-Throughput drug screen in 47 multiple myeloma cell lines against the NCATS MIPE library collection: L363_DSMZ cell viability assay (AID 1918984); note: nearly all actives have a fitted effect of over 40% in size
Method in brief: as §1

[5] = Quantitative High-Throughput drug screen in 47 multiple myeloma cell lines against the NCATS MIPE library collection: OCIMY7_PLB cell viability assay (AID 1918987); note: nearly all actives have a fitted effect of over 65% in size
Method in brief: as §1

[6] = Quantitative High-Throughput drug screen in 47 multiple myeloma cell lines against the NCATS MIPE library collection: OCIMY5_PLB cell viability assay (AID 1918988); note: nearly all actives have a fitted effect of over 65% in size
Method in brief: as §1

[7] = Quantitative High-Throughput drug screen in 47 multiple myeloma cell lines against the NCATS MIPE library collection: OPM1_PLB cell viability assay (AID 1918989); note: nearly all actives have a fitted effect of over 40% in size
Method in brief: as §1

[8] = Quantitative High-Throughput drug screen in 47 multiple myeloma cell lines against the NCATS MIPE library collection: SKMM1_PLB cell viability assay (AID 1919863); settings: SKMM1 myeloma viability, CellTiter-Glo ATP, 48 h; viability: active compounds read low; note: nearly all actives have a fitted effect of over 35% in size; for viability: series mostly up to about 46 µM
Method in brief: as §1

[9] = Quantitative High-Throughput drug screen in 47 multiple myeloma cell lines against the NCATS MIPE library collection: U266_ATCC cell viability assay (AID 1919864); note: nearly all actives have a fitted effect of over 35% in size
Method in brief: as §1

[10] = Quantitative High-Throughput drug screen in 47 multiple myeloma cell lines against the NCATS MIPE library collection: XG6_PLB cell viability assay (AID 1919865); note: nearly all actives have a fitted effect of over 40% in size
Method in brief: as §1

[11] = Quantitative High-Throughput drug screen in 47 multiple myeloma cell lines against the NCATS MIPE library collection: XG1_PLB cell viability assay (AID 1919866); note: nearly all actives have a fitted effect of over 35% in size
Method in brief: as §1

[12] = Quantitative High-Throughput drug screen in 47 multiple myeloma cell lines against the NCATS MIPE library collection: VP6_DJ cell viability assay (AID 1919867); note: nearly all actives have a fitted effect of over 40% in size
Method in brief: as §1

[13] = Quantitative High-Throughput drug screen in 47 multiple myeloma cell lines against the NCATS MIPE library collection: UTMC2_PLB cell viability assay (AID 1919868); note: nearly all actives have a fitted effect of over 55% in size
Method in brief: as §1

[14] = Quantitative High-Throughput drug screen in 47 multiple myeloma cell lines against the NCATS MIPE library collection: PE2_PLB cell viability assay (AID 1919869); note: nearly all actives have a fitted effect of over 35% in size
Method in brief: as §1

[15] = Quantitative High-Throughput drug screen in 47 multiple myeloma cell lines against the NCATS MIPE library collection: PCM6_Riken cell viability assay (AID 1919870); note: nearly all actives have a fitted effect of over 30% in size
Method in brief: as §1

[16] = Quantitative High-Throughput drug screen in 47 multiple myeloma cell lines against the NCATS MIPE library collection: RPMI8226_ATCC cell viability assay (AID 1919871); note: nearly all actives have a fitted effect of over 30% in size
Method in brief: as §1

[17] = Quantitative High-Throughput drug screen in 47 multiple myeloma cell lines against the NCATS MIPE library collection: OPM2_DSMZ cell viability assay (AID 1919872); note: nearly all actives have a fitted effect of over 30% in size
Method in brief: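 Viability readout: CellTiter-Glo luminescence following 5 min room-temperature incubation with reagent. Prior exposure: 48 h, 37C, humidified 5% CO2, 500 cells per well.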

[18] = Quantitative High-Throughput drug screen in 47 multiple myeloma cell lines against the NCATS MIPE library collection: KMS11_JCRBsus cell viability assay (AID 1919873); note: nearly all actives have a fitted effect of over 50% in size
Method in brief: as §1

[19] = Quantitative High-Throughput drug screen in 47 multiple myeloma cell lines against the NCATS MIPE library collection: KMS28BM_JCRB cell viability assay (AID 1919874); note: nearly all actives have a fitted effect of over 35% in size
Method in brief: as §1

[20] = Quantitative High-Throughput drug screen in 47 multiple myeloma cell lines against the NCATS MIPE library collection: KMS34_JCRB cell viability assay (AID 1918985); note: nearly all actives have a fitted effect of over 40% in size
Method in brief: as §1
Potency is the fitted concentration of half-maximal effect.

Cc1ccc(S(=O)(=O)N[C@@H](Cc2ccccc2)C(=O)CCl)cc1
active: Potency [1] 16.6 µM | Potency [2] 20.9 µM | Potency [3] 20.9 µM | Potency [4] 11.8 µM | Potency [5] 3.32 µM | Potency [6] 7.43 µM | Potency [7] 9.35 µM | Potency [8] 18.7 µM | Potency [9] 18.7 µM | Potency [10] 14.8 µM | Potency [11] 7.43 µM | Potency [12] 9.35 µM | Potency [13] 13.2 µM | Potency [14] 10.5 µM | Potency [15] 11.8 µM | Potency [16] 20.9 µM | Potency [17] 18.7 µM | Potency [18] 9.35 µM | Potency [19] 11.8 µM

Cn1c(=O)c2c(ncn2CC(O)CO)n(C)c1=O (centres undefined)
active: Potency [4] 5.26 µM
inactive: Potency [1] | Potency [2] | Potency [3] | Potency [20] | Potency [6] | Potency [7] | Potency [10] | Potency [14] | Potency [16] | Potency [17] | Potency [19]

COc1cc(NCc2ccc3nc(N)nc(N)c3c2C)cc(OC)c1OC
active: Potency [1] 7.43 µM | Potency [2] 1.48 µM | Potency [3] 14.8 µM | Potency [4] 0.935 µM | Potency [20] 3.72 µM | Potency [5] 1.48 µM | Potency [6] 6.62 µM | Potency [7] 5.9 µM | Potency [8] 11.8 µM | Potency [9] 1.48 µM | Potency [10] 11.8 µM | Potency [11] 3.72 µM | Potency [12] 2.64 µM | Potency [13] 0.743 µM | Potency [14] 1.66 µM | Potency [16] 16.6 µM | Potency [17] 18.7 µM | Potency [18] 2.64 µM | Potency [19] 20.9 µM

CC(=O)Oc1ccccc1C(=O)Nc1ncc([N+](=O)[O-])s1
active: Potency [1] 19.1 µM | Potency [2] 21.5 µM | Potency [3] 38.2 µM | Potency [4] 17.1 µM | Potency [20] 42.9 µM | Potency [5] 21.5 µM | Potency [6] 13.6 µM | Potency [7] 24.1 µM | Potency [8] 38.2 µM | Potency [10] 24.1 µM | Potency [11] 30.3 µM | Potency [12] 17.1 µM | Potency [13] 13.6 µM | Potency [14] 13.6 µM | Potency [15] 27 µM | Potency [16] 19.1 µM

Oc1c(Cl)cc(Cl)c2cccnc12
active: Potency [1] 11.8 µM | Potency [2] 26.4 µM | Potency [3] 20.9 µM | Potency [4] 9.35 µM | Potency [20] 16.6 µM | Potency [5] 10.5 µM | Potency [6] 6.62 µM | Potency [7] 10.5 µM | Potency [8] 18.7 µM | Potency [9] 8.33 µM | Potency [10] 4.69 µM | Potency [11] 11.8 µM | Potency [12] 5.9 µM | Potency [13] 11.8 µM | Potency [14] 9.35 µM | Potency [15] 9.35 µM | Potency [16] 18.7 µM | Potency [17] 26.4 µM | Potency [18] 18.7 µM | Potency [19] 16.6 µM

Nc1[nH]c(=O)ncc1F
inactive: Potency [1] | Potency [2] | Potency [3] | Potency [4] | Potency [5] | Potency [7] | viability [8] 117% | Potency [13] | Potency [14] | Potency [17] | Potency [18] | Potency [19]
active: Potency [9] 2.64 µM | Potency [12] 20.9 µM

Cc1nnc(C(=O)NC(C)(C)c2nc(C(=O)NCc3ccc(F)cc3)c(O)c(=O)n2C)o1
inactive: Potency [1] | Potency [2] | Potency [3] | Potency [4] | Potency [20] | Potency [5] | Potency [7] | viability [8] 152% | Potency [9] | Potency [10] | Potency [11] | Potency [12] | Potency [13] | Potency [14] | Potency [15] | Potency [16] | Potency [17]

O=NN(CCCl)C(=O)NC1CCCCC1
inactive: Potency [1] | Potency [2] | Potency [3] | Potency [4] | Potency [20] | Potency [7] | Potency [9] | Potency [10] | Potency [11] | Potency [12] | Potency [13] | Potency [14] | Potency [18] | Potency [19]

CC(C)C[C@H](NC(=O)[C@H](CCc1ccccc1)NC(=O)CN1CCOCC1)C(=O)N[C@@H](Cc1ccccc1)C(=O)N[C@@H](CC(C)C)C(=O)[C@@]1(C)CO1
active: Potency [1] 0.0037 µM | Potency [2] 0.0093 µM | Potency [3] 0.003 µM | Potency [4] 0.001 µM | Potency [20] 0.0059 µM | Potency [5] 0.0118 µM | Potency [6] 0.0033 µM | Potency [7] 0.0093 µM | Potency [8] 0.0209 µM | Potency [9] 0.0047 µM | Potency [10] 0.001 µM | Potency [11] 0.001 µM | Potency [12] 0.001 µM | Potency [13] 0.001 µM | Potency [14] 0.001 µM | Potency [15] 0.001 µM | Potency [16] 0.0166 µM | Potency [17] 0.0166 µM | Potency [18] 0.0053 µM | Potency [19] 0.0053 µM

CCCc1nc(C)c2c(=O)[nH]c(-c3cc(S(=O)(=O)N4CCN(CC)CC4)ccc3OCC)nn12
active: Potency [1] 4.18 µM | Potency [2] 4.69 µM | Potency [3] 8.33 µM | Potency [4] 4.18 µM | Potency [20] 3.72 µM | Potency [5] 5.9 µM | Potency [6] 5.9 µM | Potency [7] 7.43 µM | Potency [8] 9.35 µM | Potency [9] 5.9 µM | Potency [10] 4.69 µM | Potency [11] 5.9 µM | Potency [12] 5.9 µM | Potency [13] 10.5 µM | Potency [14] 5.9 µM | Potency [15] 5.26 µM | Potency [16] 9.35 µM | Potency [17] 5.9 µM | Potency [19] 3.72 µM

CCCCS(=N)(=O)CCC(N)C(=O)O (centres undefined)
inactive: Potency [1] | Potency [2] | Potency [3] | Potency [9] | Potency [14] | Potency [16] | Potency [17] | Potency [18] | Potency [19]
active: Potency [11] 13.2 µM | Potency [12] 7.43 µM | Potency [15] 18.7 µM

NC(=O)N1c2ccccc2CC(=O)c2ccccc21
inactive: Potency [1] | Potency [2] | Potency [4] | Potency [20] | Potency [7] | viability [8] 118% | Potency [11] | Potency [12] | Potency [14] | Potency [15] | Potency [16] | Potency [17]
